# In PubChem BioAssay (NCATS):
# “And” between values parts separate entries of the source, which are not always exact repeats. Equal values may be shown once. Inconclusive results are not listed. The source holds several records for some structures; these can differ, active in one and inactive in another. The source made the active and inactive calls. Unless noted, calls follow the shape of the full dose curve.
# Assays:
# [1] = qHTS drug screen for cell cycle checkpoint inhibitors in PARPi-resistant BRCA-mutant ovarian cancer cell lines. (AID 1963452); details: PEO1/OlaR viability, CellTiter-Glo luminescence, 96 h; for Z-AUC: stronger effect = lower value
# Summary of the method: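 PEO1, PEO4 and PEO1/OlaR ovarian cancer cells, 600 per well, exposed 96 h at 37C to a dilution series. Viability read by CellTiter-Glo luminescence, normalized to DMSO and empty wells; activity summarized as Z-AUC.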
# [2] = test system: 3D7; assay: qHTS profiling for inhibitors of Plasmodium falciparum proliferation (AID 504749; active = well fitted inhibition curve with a large enough effect; also: nearly all actives have a fitted effect of over 60% in size); details: P. falciparum in erythrocytes, SYBR Green DNA, 72 h; series mostly up to 28.7 µM
# Summary of the method: (§1)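 P. falciparum-infected erythrocytes (0.3% parasitemia, 2.5% hematocrit final) were exposed to compounds for 72 h at 37 C in 5% CO2, then lysed with SYBR Green buffer overnight at room temperature; parasite DNA fluorescence was normalized to artemisinin and DMSO controls.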
# [3] = test system: 7G8; assay: as above; details: P. falciparum in erythrocytes, SYBR Green DNA, 72 h; series mostly up to 28.7 µM
# Summary of the method: as §1
# [4] = test system: AA1029; assay: as above; details: P. falciparum in erythrocytes, SYBR Green DNA, 72 h; series mostly up to 28.7 µM
# Summary of the method: as §1
# [5] = test system: AS120; assay: as above; details: P. falciparum in erythrocytes, SYBR Green DNA, 72 h; series mostly up to 28.7 µM
# Summary of the method: as §1
# [6] = test system: ATS189; assay: as above; details: P. falciparum in erythrocytes, SYBR Green DNA, 72 h; series mostly up to 28.7 µM
# Summary of the method: as §1
# [7] = test system: ATS95; assay: as above; details: P. falciparum in erythrocytes, SYBR Green DNA, 72 h; series mostly up to 28.7 µM
# Summary of the method: as §1
# [8] = test system: C2A; assay: as above; details: P. falciparum in erythrocytes, SYBR Green DNA, 72 h; series mostly up to 28.7 µM
# Summary of the method: as §1
# [9] = test system: CP191; assay: as above; details: P. falciparum in erythrocytes, SYBR Green DNA, 72 h; series mostly up to 28.7 µM
# Summary of the method: as §1
# [10] = test system: CP192; assay: as above; details: P. falciparum in erythrocytes, SYBR Green DNA, 72 h; series mostly up to 28.7 µM
# Summary of the method: as §1
# [11] = test system: CP194; assay: as above; details: P. falciparum in erythrocytes, SYBR Green DNA, 72 h; series mostly up to 28.7 µM
# Summary of the method: as §1
# [12] = test system: CP201; assay: as above; details: P. falciparum in erythrocytes, SYBR Green DNA, 72 h; series mostly up to 28.7 µM
# Summary of the method: as §1
# [13] = test system: CP203; assay: as above; details: P. falciparum in erythrocytes, SYBR Green DNA, 72 h; series mostly up to 28.7 µM
# Summary of the method: as §1
# [14] = test system: CP215; assay: as above; details: P. falciparum in erythrocytes, SYBR Green DNA, 72 h; series mostly up to 28.7 µM
# Summary of the method: as §1
# [15] = test system: CP217; assay: as above; details: P. falciparum in erythrocytes, SYBR Green DNA, 72 h; series mostly up to 28.7 µM
# Summary of the method: as §1
# [16] = test system: CP237; assay: as above; details: P. falciparum in erythrocytes, SYBR Green DNA, 72 h; series mostly up to 28.7 µM
# Summary of the method: as §1
# [17] = test system: CP238; assay: as above; details: P. falciparum in erythrocytes, SYBR Green DNA, 72 h; series mostly up to 28.7 µM
# Summary of the method: as §1
# [18] = qHTS for identification of novel therapeutic agents for treatment of microphthalmiaassociated transcription factor (MiT) renal cell carcinoma (RCC) (AID 1963991); details: CellTiter-Glo, 48 h; for z-score: stronger effect = lower value; for Potency: active = Z-AUC below -0.8 in all three lines
# Summary of the method: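 Three TFE3-fusion RCC cell lines (UOK109, UOK124, UOK145), 500 cells/well, were exposed to the 1912-compound MIPE 4.0 library for 48 hours at 37 C. Viability was read by CellTiter-Glo luminescence, normalised to DMSO (100%) and empty wells (0%), with 11-concentration curve fits.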
# [19] = measured here: PEO1 parental Z-AUC
# [20] = TFE3-RCC UOK109 viability, measured here: UOK109 Z-AUC
# [21] = TFE3-RCC viability, measured here: UOK124 Z-AUC
# [22] = TFE3-RCC viability, measured here: UOK145 Z-AUC
# Potency is read from the fitted curve at half-maximal effect.
smiles,measurement,setting,value
C#Cc1cccc(Nc2ncnc3cc(OCCOC)c(OCCO)cc23)c1,Z-AUC,[1],0.364 (inactive)
same,Z-AUC,[1]; [19],0.383
same,Z-AUC,[1]; measured here: PEO4 Z-AUC,0.173
O=C(Nc1nnc(-c2ccco2)o1)c1cc(-c2ccccc2)nc2ccccc12,Z-AUC,[1],1.38 (inactive)
same,Z-AUC,[1]; [19],0.606
same,Z-AUC,[1]; measured here: PEO4 Z-AUC,0.601
CC(C)c1cc(C(C)C)c(CC(=O)NS(=O)(=O)Oc2c(C(C)C)cccc2C(C)C)c(C(C)C)c1,Z-AUC,[1],0.134 (inactive)
same,Z-AUC,[1]; [19],0.546
same,Z-AUC,[1]; measured here: PEO4 Z-AUC,1.13
C[C@@H]1C(=O)O[C@H]2CC34[C@H]5C[C@@H](C(C)(C)C)C36[C@H](OC(=O)[C@@H]6O)O[C@@]4(C(=O)O5)[C@]21O (stereo not given in full),Z-AUC,[1],0.793 (inactive)
same,Z-AUC,[1]; [19],0.5
same,Z-AUC,[1]; measured here: PEO4 Z-AUC,0.284
CN(CC(=O)N(Cc1ccc(C2CCCCC2)cc1)c1ccc(C(=O)O)c(O)c1)S(=O)(=O)c1c(F)c(F)c(F)c(F)c1F,Z-AUC,[1],0.87 (inactive)
same,Z-AUC,[1]; [19],0.115
same,Z-AUC,[1]; measured here: PEO4 Z-AUC,0.274
Cn1cc(C2=C(c3c4n(c5ccccc35)CCC(CN)C4)C(=O)NC2=O)c2ccccc21 (stereo not given),Z-AUC,[1],0.936 (inactive)
same,Z-AUC,[1]; [19],1.25
same,Z-AUC,[1]; measured here: PEO4 Z-AUC,1.18
CCOC(=O)C=C[C@H](C[C@@H]1CCNC1=O)NC(=O)[C@@H](CC(=O)[C@@H](NC(=O)c1cc(C)on1)C(C)C)Cc1ccc(F)cc1,Z-AUC,[1],-0.315 (inactive)
same,Z-AUC,[1]; [19],-0.169
same,Z-AUC,[1]; measured here: PEO4 Z-AUC,0.164
COc1cccc2c1C(=O)c1c(O)c3c(c(O)c1C2=O)C[C@@](O)(C(=O)CO)C[C@@H]3O[C@H]1C[C@H](N)[C@H](OC2CCCCO2)[C@H](C)O1 (stereo not given in full),Potency,[1],0.245 µM (active)
same,Z-AUC,[1],0.402 (inactive)
same,Z-AUC,[1]; [19],-0.769 and -1.75
same,Z-AUC,[1]; measured here: PEO4 Z-AUC,0.0749 and -1.06
same,Potency,[2],2.24 µM (active)
same,Potency,[3],0.794 µM (active)
same,Potency,[4],3.55 µM (active)
same,Potency,[5],2.51 µM (active)
same,Potency,[6],11.2 µM (active)
same,Potency,[7],3.98 µM (active)
same,Potency,[8],8.91 µM (active)
same,Potency,[9],8.91 µM (active)
same,Potency,[10],8.49 µM (active)
same,Potency,[11],9.53 µM (active)
same,Potency,[12],9.53 µM (active)
same,Potency,[13],4.78 µM (active)
same,Potency,[14],6.75 µM (active)
same,Potency,[15],4.47 µM (active)
same,Potency,[16],2.24 µM (active)
same,Potency,[17],5.01 µM (active)
N#Cc1cc(NC(=O)Nc2nnc(-c3ccncc3)s2)ccc1-c1cn[nH]c1,Z-AUC,[1],-0.0161 (inactive)
same,Z-AUC,[1]; [19],0.0346
same,Z-AUC,[1]; measured here: PEO4 Z-AUC,0.15
c1coc(CNc2ncnc3nc[nH]c23)c1,Z-AUC,[1],0.877 (inactive)
same,Z-AUC,[1]; [19],0.956
same,Z-AUC,[1]; measured here: PEO4 Z-AUC,1.1
NC(=O)c1cccc(-c2cccc(OC(=O)NC3CCCCC3)c2)c1,Z-AUC,[1],-0.0721 (inactive)
same,Z-AUC,[1]; [19],0.554
same,Z-AUC,[1]; measured here: PEO4 Z-AUC,-0.318
same,z-score,[18]; [20],0.801
same,z-score,[18]; [21],0.852
same,z-score,[18]; [22],0.744
O=C1CSC(=O)N1C(CCc1ccncc1)COc1ccc(-c2cccc([N+](=O)[O-])c2)cc1 (stereo not given),Z-AUC,[1],0.623 (inactive)
same,Z-AUC,[1]; [19],-0.739
same,Z-AUC,[1]; measured here: PEO4 Z-AUC,0.104
CCc1nc(-c2cccc(C)c2)c(-c2ccnc(NC(=O)c3ccccc3)c2)s1,Z-AUC,[1],-0.209 (inactive)
same,Z-AUC,[1]; [19],0.57
same,Z-AUC,[1]; measured here: PEO4 Z-AUC,0.812
Nc1ccn(C[C@@H](CO)OCP(=O)(O)O)c(=O)n1,Z-AUC,[1],-1.33 (inactive)
same,Z-AUC,[1]; [19],-0.089
same,Z-AUC,[1]; measured here: PEO4 Z-AUC,-0.602
same,z-score,[18]; [20],1.6
same,z-score,[18]; [21],1.03
same,z-score,[18]; [22],1.52
Cn1cc(CNCC2CCN(c3ncc(C(=O)NO)cn3)CC2)c2ccccc21,Potency,[1],0.195 µM (active)
same,Z-AUC,[1]; [19],-1.95
same,Z-AUC,[1]; measured here: PEO4 Z-AUC,-1.89
same,Potency,[18]; TFE3-RCC UOK109 viability,0.166 µM (active)
same,z-score,[18]; [20],-1.71
same,z-score,[18]; [21],-4.28
same,z-score,[18]; [22],-1.68
CCN(C(=O)c1c(O)c2c(Cl)cccc2n(C)c1=O)c1ccccc1,Z-AUC,[1],-0.417 (inactive)
same,Z-AUC,[1]; [19],-0.714
same,Z-AUC,[1]; measured here: PEO4 Z-AUC,-1.09
same,z-score,[18]; [20],0.408
same,z-score,[18]; [21],0.904
same,z-score,[18]; [22],0.468
Cn1cc(C[C@@H](N)C(=O)O)c2ccccc21,Z-AUC,[1],0.11 (inactive)
same,Z-AUC,[1]; [19],1.01
same,Z-AUC,[1]; measured here: PEO4 Z-AUC,0.769
same,z-score,[18]; [20],1.28
same,z-score,[18]; [21],1.02
same,z-score,[18]; [22],1.04
Cc1cncc2cccc(S(=O)(=O)N3CCCN(C(=O)CN)C[C@@H]3C)c12,Z-AUC,[1],-0.369 (inactive)
same,Z-AUC,[1]; [19],-0.0744
same,Z-AUC,[1]; measured here: PEO4 Z-AUC,-0.172
same,z-score,[18]; [20],1.38
same,z-score,[18]; [21],0.196
same,z-score,[18]; [22],0.7
Cc1noc(-c2ccc(CSCCC(=O)O)cc2)c1NC(=O)OC(C)c1ccccc1Cl (stereo not given),Z-AUC,[1],-0.506 (inactive)
same,Z-AUC,[1]; [19],-0.869
same,Z-AUC,[1]; measured here: PEO4 Z-AUC,-0.91
same,z-score,[18]; [20],-0.684
same,z-score,[18]; [21],0.0534
same,z-score,[18]; [22],0.402
CCCCCCCN(CC)CCCC(O)c1ccc(NS(C)(=O)=O)cc1 (stereo not given),Z-AUC,[1],1.02 (inactive)
same,Z-AUC,[1]; [19],0.764
same,Z-AUC,[1]; measured here: PEO4 Z-AUC,1.03
same,z-score,[18]; [20],0.349
same,z-score,[18]; [21],-0.246
same,z-score,[18]; [22],0.649
Cc1cnc(Nc2ccc(CN3CCOCC3)cc2)nc1Nc1cccc(S(=O)(=O)NC(C)(C)C)c1,Z-AUC,[1],-2.02 (inactive)
same,Z-AUC,[1]; [19],-1.2
same,Z-AUC,[1]; measured here: PEO4 Z-AUC,-1.56
same,Potency,[18]; TFE3-RCC UOK109 viability,4.18 µM (active)
same,z-score,[18]; [20],-1.32
same,z-score,[18]; [21],-0.971
same,z-score,[18]; [22],-1.1
CCCCCCCCCCCCc1ccc(S(=O)(=O)Nc2nncs2)cc1,Z-AUC,[1],-0.392 (inactive)
same,Z-AUC,[1]; [19],0.179
same,Z-AUC,[1]; measured here: PEO4 Z-AUC,0.202
same,z-score,[18]; [20],1.37
same,z-score,[18]; [21],2.17
same,z-score,[18]; [22],1.03
